Compound activity deposited in PubChem BioAssay by Sanford-Burnham Center for Chemical Genomics.
hiPSC survival: increases survival of single human iPS cells. hiPSC single-cell survival, ATPlite luminescence; 100% = ROCK inhibitor wells, 0% = DMSO. survival enhancement, % at 20 µM. 0.044% of 360,000 active. AID 602274; in the data active = survival enhancement above about 18%;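 note: cells exposed to compounds for 16 hours before the ATP read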
TAG inh: reduces triacylglycerol accumulation in H9c2 cells. Nile Red lipid (TAG) fluorescence; cells loaded with 200 µM oleic acid. inhibition, % at 12.5 µM. 0.66% of 230,000 active;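 active = pattern-corrected inhibition of lipid staining of at least 50% with the nuclear-stain viability signal not falling by more than 50%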
beta cell repl: MIN6 beta-cell proliferation induction | proliferation, % at 10 µM | MIN6 cells proliferation, ATPlite luminescence, 48 h; cells starved in 0.2% serum; 100% = growth in 10% serum | 0.29% of 330,000 active;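 active = compounds whose signal lies at least 3.5 SD above the mean of all wells on their plate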
Numbers stand for hits; - = inactive; . = no result shown. An excerpt weighted towards active compounds, which were near 0.71% of everything screened.

SMILES | hiPSC survival | TAG inh | beta cell repl
Oc1c(C(Nc2nccs2)c2ccc(C(F)(F)F)cc2)ccc2cccnc12 (stereo unspecified) | - | 60 | .
COc1ccc(CC(=O)NNC(=O)c2ccccc2)cc1OC | - | - | -
C/C(=N/NS(=O)(=O)c1ccc(C)cc1)c1c(O)c2ccccc2oc1=O | - | - | -
COc1ccc(C(=O)NC(=S)Nc2ccc([N+](=O)[O-])cc2C)cc1OC | - | . | -
O=c1c(N=Nc2ccc(O)cc2)c(-c2ccccc2)[nH]n1-c1ccc([N+](=O)[O-])cc1 | - | 88 | -
CCOC(=O)C(=O)/C(=C\N(C)C)c1onc(-c2c(F)cccc2Cl)c1C(=O)OC | 20 | - | -
CCC/C=C/c1ccc(CN2C(CC(C)C)C(=O)N(Cc3cn(Cc4ccco4)nn3)CCS2(=O)=O)cc1 (stereo unspecified) | - | - | .
COc1ccc(C2=NOC(C(=O)NCc3cccs3)C2)cc1OC (stereo unspecified) | . | . | -
CCOc1ccc2nc(NC(=O)c3ccccn3)sc2c1 | - | 51 | -
CCCC(=O)NC(c1ccc(C)cc1)c1ccc2cccnc2c1O (stereo unspecified) | - | 61 | -
COc1ccccc1N1CCN(C(=O)C2CC2)CC1 | - | - | -
CC(=O)c1cccc(-c2csc3ncnc(Sc4nnnn4C)c23)c1 | - | - | .
CN(Cc1ccccc1)C(=O)[C@@H]1CCCN1C(=O)OC(C)(C)C | - | . | .
CCOc1ccc2nc(NC(=O)Cc3cccs3)sc2c1 | - | 64 | -
C/C(N=Nc1nc2ccccc2s1)=N\Nc1ccccc1O | - | 58 | -
COc1ccccc1C(=O)COC(=O)c1cc(S(=O)(=O)N2CCCCC2)ccc1N1CCOCC1 | - | - | -
Cc1ccc2nc(N(CCCN(C)C)C(=O)c3ccc(S(=O)(=O)N4CCc5ccccc5C4)cc3)sc2c1 | - | 69 | -
O=S(=O)(c1cccc2cnccc12)N1CCNCC1 | 27 | - | -
CCCCC(=O)NC(c1ccc(Cl)cc1)c1ccc2cccnc2c1O (stereo unspecified) | - | 52 | -
C/C(=N/NC(=O)c1nnn(-c2nonc2N)c1CSc1ccc(C)cc1)c1ccncc1 | - | - | .
O=C1NC(=S)SC1=Cc1ccccn1 | - | . | .
COc1ccc(NC(=O)C2c3ccccc3OCC(=O)N2Cc2ccco2)cc1 (stereo unspecified) | - | . | .
COc1cc(/C=N\NC(=O)CNC(=O)C2COc3ccccc3O2)ccc1O (stereo unspecified) | - | . | -
CC[C@H](C)[C@H]1CNC(=S)N1CC1CCN(CCC(C)C)CC1 | - | - | .
CC1(C(=O)NS(=O)(=O)c2ccc(Cl)cc2)CCN1C(=O)c1ccco1 (stereo unspecified) | - | - | .
SMILES | hiPSC survival | TAG inh | beta cell repl
CCOC(=O)[C@]12CCC=C1N(Cc1ccco1)C(=O)[C@H](CC(=O)NCCCOC)C2 | - | . | .
COc1ccc(-c2cc3nc(-c4ccccc4)cc(N4CCN(C(=O)c5ccoc5)CC4)n3n2)cc1 | - | - | .
CCOC(=O)N1CCC(N2Cc3cccc(C(=O)Nc4ccc(F)cc4)c3C2=O)CC1 | - | - | -
CN(C)CCCN(C(=O)c1ccc(S(=O)(=O)N2CCc3ccccc3C2)cc1)c1nc2ccc(F)cc2s1 | - | 57 | -
CC(C)C(=O)NC(c1ccco1)c1ccc2cccnc2c1O (stereo unspecified) | - | 72 | -
COc1ccc(NC(=O)C2(C)CCN2Cc2cccc(OC)c2F)cc1OC (stereo unspecified) | - | - | .
COc1ccc2sc(N(CCCN(C)C)C(=O)c3ccc(S(=O)(=O)N4CCc5ccccc5C4)cc3)nc2c1 | - | - | -
Cn1nnnc1Sc1ncnc2scc(-c3cccc(Br)c3)c12 | - | 67 | -
OCC1CSC(=S)N1Cc1ccccc1 (stereo unspecified) | - | . | .
CC1C/C(=C/c2ccncc2)C(=O)/C(=C/c2ccncc2)C1 (stereo unspecified) | 53 | - | -
CN(C)CCCN(C(=O)c1cc(-c2cccs2)nc2ccccc12)c1nc2ccc(F)cc2s1 | - | 60 | -
Cc1cc(C)c2sc(N(CCCN(C)C)C(=O)c3ccc(S(=O)(=O)N4CCCc5ccccc54)cc3)nc2c1 | - | 56 | -
COc1cc(N)c(Cl)cc1C(=O)OCC(=O)NCC1CCCO1 (stereo unspecified) | - | - | -
Nc1n[nH]c(N)c1N=Nc1ccccc1F | - | . | -
COc1ccc(CCn2ccc(O)c(Cc3ccc(Cl)cc3)c2=O)cc1OC | - | - | -
Cc1ccc(-c2cc(=O)c3ccccc3[nH]2)cc1 | - | - | -
COc1ccccc1N1CCN(C(=O)C2c3ccccc3Oc3ccccc32)CC1 | - | 57 | -
